Sampled rows, rich in hits. Any-hit rate of the full collection: about 12%.
Sfp PPTase inh: blocks B. subtilis Sfp PPTase activity | Potency, µM, usual class: inhibitors | AID 1490 | Biochemical Sfp PPTase activity, qHTS | 310,000 compounds, 3.5% hits | Q9F4F7;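 also: the enzyme is Sfp with the accession as filed and its product quenches rhodamine fluorescence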
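Compounds were incubated with enzyme (final 15 nM) for 15 min at room temperature before substrate addition started the reaction. Fluorescence at 525 nm excitation, 598 nm emission was recorded immediately and after 30 minutes.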
G9a inh: inhibitors of human histone lysine methyltransferase G9a; AID 504332; G9a H3K9 monomethylation, AlphaScreen, 2 h; 350,000 compounds, 8.8% hits; Potency, µM (titrated, usually from 102 µM), hits mostly inhibitors; Q96KQ7; also: nearly all actives have a fitted effect of over 75% in size
Target sequence (Q96KQ7 913-1193 limits assumed): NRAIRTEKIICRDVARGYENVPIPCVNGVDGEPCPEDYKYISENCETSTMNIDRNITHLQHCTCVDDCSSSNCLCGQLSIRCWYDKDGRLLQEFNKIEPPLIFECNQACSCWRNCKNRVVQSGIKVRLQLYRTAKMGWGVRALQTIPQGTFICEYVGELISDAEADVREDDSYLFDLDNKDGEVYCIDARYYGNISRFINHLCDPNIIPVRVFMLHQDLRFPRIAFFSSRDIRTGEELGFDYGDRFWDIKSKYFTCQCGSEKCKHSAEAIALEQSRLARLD
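Step 1: enzyme (final 20 nM) with compound, 15 min RT. Step 2: substrate peptide 500 nM and SAM 20 uM, 2 h RT. Step 3: anti-H3K9me1 antibody and AlphaScreen beads, 10 min, then plate read.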
L3MBTL1 block: inhibitors of human L3MBTL1; Q9Y468; AlphaScreen L3MBTL1–H3K9me1 peptide binding; Potency, µM (top dose mostly 57.1 µM), most hits filed as inhibitors; 230,000 compounds, 0.66% hits; AID 485360; also: nearly all actives have a fitted effect of over 60% in size
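L3MBTL1 (50 nM) pre-complexed 30 min with biotinylated H3(1-15)K9me1 peptide (75 nM), then compounds added for 30 min at room temperature; AlphaScreen streptavidin donor/nickel chelate acceptor beads (10 ug/mL final) read after 30 min dark incubation.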
HP1b chromo inh: inhibitors of HP1-beta chromodomain binding to methylated histone tails. Potency, µM (top dose mostly 114 µM), hits mostly inhibitors. AlphaScreen HP1-beta / biotin-H3K9me3 peptide binding. AID 540317. 390,000 compounds, 0.56% hits; also: nearly all actives have a fitted effect of over 70% in size
Target sequence (P83916 whole entry, looked up): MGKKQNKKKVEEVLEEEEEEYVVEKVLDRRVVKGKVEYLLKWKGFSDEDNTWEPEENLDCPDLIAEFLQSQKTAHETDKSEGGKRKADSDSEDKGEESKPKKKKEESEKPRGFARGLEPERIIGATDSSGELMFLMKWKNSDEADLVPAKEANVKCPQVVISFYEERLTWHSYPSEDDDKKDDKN
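AlphaScreen: HP1-beta (50 nM) preformed 30 min with biotin-H3(1-18)K9me3 peptide (50 nM) in PBS pH 7.4, 0.01% Tween-20. Compound added for 30 min at RT, then streptavidin donor/nickel chelate acceptor beads (10 ug/mL) for 30 min.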
JMJD2A Tudor: JMJD2A Tudor domain (human) inhibition; AlphaScreen JMJD2A-Tudor / H3K4me3 peptide binding; Potency, µM (highest dose often 114 µM), most hits filed as inhibitors; 390,000 compounds, 4.4% hits; also: nearly all actives have a fitted effect of over 50% in size
BAZ2B inh: inhibitors of human BAZ2B bromodomain; Q9UIF8; AlphaScreen BAZ2B-H3K14Ac peptide displacement; Potency, µM (titrated, usually from 114 µM), hits mostly inhibitors; 360,000 compounds, 4.4% hits; AID 504333; also: nearly all actives have a fitted effect of over 60% in size
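AlphaScreen luminescence quantifies BAZ2B engagement of H3K14Ac peptide; the protein and biotinylated peptide are both at 50 nM final, buffer PBS pH 7.4 with 0.01% Tween-20, all steps at room temperature.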
Hits are given with their value; - = inactive; ? = inconclusive; . = no result shown; [ ] = dose if it differs, or a comment. Calls follow the shape of the dose curve; as a rule, active = well fitted curve in the direction sought with a large enough effect; inconclusive = small, poorly fitted or top-dose-only effect, or another doubt; inactive = no such curve, though single readings can be large; an effect the other way counts as inactive or inconclusive.

SMILES | Sfp PPTase inh | G9a inh | L3MBTL1 block | HP1b chromo inh | JMJD2A Tudor | BAZ2B inh
Cc1cccc(N(C)c2nc3ccc(C(=O)c4ccccc4)cc3n3c(C)nnc23)c1 | . | - | . | - | - | -
O=C(CSc1nnc(-c2ccncc2)n1Cc1ccco1)Nc1nc(-c2ccccc2)cs1 | - | 28.2µM | . | - | - | -
COCCN(C(=O)CCC(=O)Nc1nccs1)C(C(=O)NCCC(C)C)c1ccc(OC)cc1 (stereo not drawn) | - | - | . | - | - | -
CCNc1nc(NCC)n2c(SCC(=O)Nc3ccc(CC)cc3)nnc2n1 | . | 2.5µM | - | ? | ? | -
COc1cc2c(cc1NC(=O)COC(=O)CNS(=O)(=O)c1ccc(C)cc1)oc1ccccc12 | - | 39.8µM | - | - | - | -
COC(=O)/C=C1/C(=O)N/C(=N\c2nc(C)cc(C)n2)N1c1ccc(OC)cc1 | - | ? | - | - | 25µM | ?
O=C(CC1Oc2ccc(Cl)cc2NC1=O)NC1CCCCCC1 (stereo not drawn) | - | 79.4µM | - | - | - | -
CCCNC(=S)Nc1ccc(Oc2ccccc2)cc1 | - | - | . | - | - | -
CSc1nnc(C)c(/C=C/Nc2ccc(F)cc2F)n1 | - | ? | - | - | - | ?
Cc1cc(C(=O)CSc2nnc(NCc3ccccc3)s2)c(C)n1C | - | ? | - | - | ? | ?
CC1(C)CC(=O)c2cc(C(=O)NC3CCSC3=O)c(=O)n(-c3ccccc3)c2C1 (stereo not drawn) | - | ? | - | - | - | -
Cc1ccnc(NC(=O)c2ccc([N+](=O)[O-])o2)c1 | - | -[12.7 µM] | - | - | - | 56µM
CCn1c2c(c(=O)n3ncc(C(=O)N4CCN(c5ccc(Cl)cc5)CC4)c13)CN(Cc1ccc(OC)cc1)CC2 | . | - | . | - | - | -
NS(=O)(=O)c1ccc(CNC(=S)NC2CC2)cc1 | - | 28µM | - | - | - | ?
O=C(CC1OC(=O)c2ccccc21)Nc1cccc(S(=O)(=O)N2CCCCCC2)c1 (stereo not drawn) | - | ? | . | - | ? | -
COc1cccc(CNCc2ccccc2OC)c1 | - | 32µM | - | ? | - | -
CCCSCCCNC(=O)C1CCCN(c2nn3cc(-c4ccc(OC)cc4)nc3s2)C1 (stereo not drawn) | . | ? | . | - | - | -
CCN(CC)S(=O)(=O)c1ccc(C(=O)NC2=C(C(=O)OC)SCC2)cc1 | - | -[12.7 µM] | - | - | 40µM | ?
Cc1cc(C)c2nc(SCC(=O)NC(=O)c3cccn3C)cc(C)c2c1 | - | ? | . | - | - | -
Cc1ccc(NC(=O)Nc2cccs2)c(C)c1 | . | ? | . | - | - | -
COC(=O)c1ccc(NC(=O)C2CCN(C(=O)c3cc(OC)c(OC)c(OC)c3)CC2)cc1 | - | 10µM | . | - | 45µM | -
COc1ccc(CCNC(=O)CCCn2c(=O)c3ccccc3n(Cc3ccccc3C)c2=O)cc1OC | . | - | . | - | - | -
CCOC(=O)c1c(C)n(CCNC(C)=O)c2ccc(O)cc12 | - | - | . | - | - | -
O=c1nccc(N/N=C/c2ccccc2O)[nH]1 | - | - | . | - | ? | 50µM
CC(=O)Nc1cccc(S(=O)(=O)Nc2ccc(C)c(C)c2)c1 | . | . | . | . | - | .
Nc1nonc1-n1nnc(C(=O)N/N=C/c2ccoc2)c1CSc1ccc(Cl)cc1 | - | . | . | - | - | ?
CCC1Oc2ccc(C)cc2N(CC(=O)N2CCOCC2)C1=O (stereo not drawn) | - | - | . | - | - | -
CC(C)(C)CC(=O)Nc1nn[nH]n1 | - | ? | - | - | 56µM | 79µM
CCOC(=O)c1ccc(NC(=O)c2cc3ccccc3o2)cc1 | 79µM | - | - | - | - | -
Cc1nc(CCN2C(=O)c3ccccc3C2=O)n[nH]1 | - | ? | . | - | 25.1µM | ?

Source: PubChem
